Most compounds without a hit are left out; they make up all but 11% or so of the library.
ALDH1A1 inh – qHTS Assay for Inhibitors of Aldehyde Dehydrogenase 1 (ALDH1A1) | Aldehyde dehydrogenase 1A1 (Homo sapiens), P00352 | Purified ALDH1A1, NADH fluorescence, propionaldehyde substrate | Potency, µM (doses to about 75.3 µM), without a hit: top-dose activity, negative = inhibition, actives largely listed as inhibitors | 220,000 compounds, 7.3% hits;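 note: potency is the fitted concentration of half-maximal effect; plate controls were no enzyme wells and a reference inhibitor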
HPGD block – qHTS Assay for Inhibitors of HPGD (15-Hydroxyprostaglandin Dehydrogenase). 150,000 compounds, 4.3% hits. Potency, µM, without a hit: at the top dose activity change, negative = inhibition, usual class: inhibitors. 15-hydroxyprostaglandin dehydrogenase [NAD(+)] (Homo sapiens), P15428. purified HPGD, NADH fluorescence kinetic, PGE2 substrate. AID 894, 2007; note: potency is the fitted concentration of half-maximal effect
Target sequence (P15428 whole entry, looked up): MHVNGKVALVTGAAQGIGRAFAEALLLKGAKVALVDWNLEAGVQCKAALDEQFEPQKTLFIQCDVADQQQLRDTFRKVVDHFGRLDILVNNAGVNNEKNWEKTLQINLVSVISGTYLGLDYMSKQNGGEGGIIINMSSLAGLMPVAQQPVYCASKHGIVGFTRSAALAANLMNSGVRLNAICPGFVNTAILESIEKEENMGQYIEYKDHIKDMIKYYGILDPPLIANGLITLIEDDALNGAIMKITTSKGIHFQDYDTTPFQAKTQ
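NADH formation kinetics: reaction with 30 uM PGE2 and 1 mM NAD+ (final), 20 nM enzyme, Tris-HCl pH 8 with Tween 20, after 15 min compound preincubation at room temperature. Fluorescence change, last versus first of five reads.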
PNC inhibitor – High Content Assay for Compounds that inhibit the Assembly of the Perinucleolar Compartment | 140,000 compounds, 3.1% hits | PC3M PTB-GFP, PNC prevalence imaging, 16 h; active compounds read low | activity change (PNC), negative = inhibition, % at 10 µM;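 active = readout at or below -70, meaning at least 70% loss of cells showing the perinucleolar compartment, a nuclear body marking cancer cells; inconclusive = readout between -30 and a set limit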;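 note: plate controls were DMSO wells for no effect and camptothecin positive control wells for full effect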
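Read-out is percentage of cells bearing a perinucleolar compartment, from automated 20x imaging of fixed, Hoechst-stained PC3M PTB-GFP cells. Cells were seeded 4 h, then exposed 16 h to compound (23 nl of library stock) in duplicate plates.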
* = called active by the depositor; [ ] = dose if it differs, or a comment. Unless noted, calls come from the whole dose curve; as a rule, active = well fitted inhibition curve with a large enough effect (not every such curve was filed as active); inconclusive = small, poorly fitted or top-dose-only effect, or another doubt; inactive = no such curve, though single readings can be large or run the other way. Unless noted, % is set by controls: 0 for no effect and ±100 for the full control effect.

How did O=C(O)c1cc2ccccc2c(Cc2c(O)c(C(=O)O)cc3ccccc23)c1O do in these assays?
ALDH1A1 inh: -8%[13.5 µM]; HPGD block: -2%

What do the screens show for `Cc1ccc(NC(=O)CCC(=O)NNC(=O)c2ccccc2Cl)c(C)c1`?
ALDH1A1 inh: 5%

Results for COc1cccc(N=C2C(=O)N3CCCc4cccc2c43)c1 ?
ALDH1A1 inh: 0.16µM*; HPGD block: -11%; PNC inhibitor: 16

Results for O=C(O)CCC(=O)N1CCc2cc(S(=O)(=O)NC3CCCC3)ccc21 ?
ALDH1A1 inh: 8%; HPGD block: 13µM*; PNC inhibitor: -4

What do the screens show for `COc1ccc(OCc2nc(N)nc(Nc3ccccc3)n2)cc1`?
ALDH1A1 inh: inconclusive; HPGD block: -5%; PNC inhibitor: inconclusive

Results for COc1cccc(NC2=CC(=O)CC(C)(C)C2)c1 ?
ALDH1A1 inh: 7%; HPGD block: -17%; PNC inhibitor: -8

Results for N#CCCN(C1CCCCC1)S(=O)(=O)CCOc1ccccc1 ?
ALDH1A1 inh: 8.9µM*; HPGD block: -4%; PNC inhibitor: inconclusive

How did COc1cccc(C(=O)C2CCCN(C(=O)c3cccc(C#CC(C)(C)O)c3)C2)c1 (configuration not stated) do in these assays?
ALDH1A1 inh: -3%

What do the screens show for `COc1ccc(CC(=O)N2CCCc3ccccc32)cc1OC`?
ALDH1A1 inh: inconclusive; HPGD block: -4%; PNC inhibitor: -21

How did COc1ccc(N=CC2=C(O)CC(c3ccccc3)CC2=O)c(OC)c1 (configuration not stated) do in these assays?
ALDH1A1 inh: 14µM*; HPGD block: -11%; PNC inhibitor: 38

What do the screens show for `Cc1ccc(S(=O)(=O)N=S(CC2CC2(Cl)Cl)CC2CC2(Cl)Cl)cc1` (configuration not stated)?
ALDH1A1 inh: inconclusive; HPGD block: -12%; PNC inhibitor: -29

How did Cc1cc(Br)ccc1NC(=O)CN1C(=O)C2C3CC(c4ccccc4)C(C3)C2C1=O (configuration not stated) do in these assays?
ALDH1A1 inh: -32%; HPGD block: -7%; PNC inhibitor: 72

How did O=C(c1ccccc1)N(Cc1ccc(F)cc1)C1CCS(=O)(=O)C1 (configuration not stated) do in these assays?
ALDH1A1 inh: inconclusive; HPGD block: 2%; PNC inhibitor: inconclusive

What do the screens show for `O=C(CCN=C1NS(=O)(=O)c2ccccc21)N1CCc2ccccc2C1`?
ALDH1A1 inh: 15%

What do the screens show for `O=C(NCCCN1CCOCC1)c1cc(-c2ccc(O)cc2)on1`?
ALDH1A1 inh: 19%; HPGD block: 0%; PNC inhibitor: 8

How did CCn1nc(C)c(CNC(=O)CCc2nnc(Cc3c[nH]c4ccccc34)o2)c1C do in these assays?
ALDH1A1 inh: 5%

What do the screens show for `Cn1nnnc1SCC(=O)N1CCCc2ccccc21`?
ALDH1A1 inh: 2%; HPGD block: -7%; PNC inhibitor: -15

Results for N/C(=N\OC(=O)COc1ccc(Br)cc1Cl)c1cccnc1 ?
ALDH1A1 inh: 16%; HPGD block: inconclusive; PNC inhibitor: -24

What do the screens show for `Cc1ccc2c(c1)-c1c(ssc1=S)C(C)(C)N2C(=O)c1ccco1`?
ALDH1A1 inh: 10µM*; HPGD block: 8.9µM*; PNC inhibitor: -100*

How did Cc1c(C(=O)O)cccc1-c1ccc(/C=C2/NC(=O)N(c3ccccc3)C2=O)o1 do in these assays?
ALDH1A1 inh: 5.6µM*

Results for CC(Oc1ccccc1)C(=O)NC1=NCCS1 (configuration not stated) ?
ALDH1A1 inh: -2%

How did Cc1oc(-c2ccccc2F)nc1CS(=O)CC(=O)NCc1ccc2c(c1)OCO2 (configuration not stated) do in these assays?
ALDH1A1 inh: 32µM*; HPGD block: inconclusive; PNC inhibitor: 32

What do the screens show for `CCOC(=O)c1sc(NC(=O)Nc2ccccc2Cl)cc1C`?
ALDH1A1 inh: -1%; HPGD block: -30%; PNC inhibitor: 4

How did CCCCc1nc2c(c3c1C[C@H](C)OC3)CN(S(=O)(=O)c1ccc(NC(C)=O)cc1)CC2 do in these assays?
ALDH1A1 inh: 5%[13.5 µM]; HPGD block: -2%

How did CC(C)(C)c1cc2c(O)c(c1)Cc1cc(C(C)(C)C)cc(c1O)Cc1cc(C(C)(C)C)cc(c1O)Cc1cc(C(C)(C)C)cc(c1O)Cc1cc(C(C)(C)C)cc(c1O)Cc1cc(C(C)(C)C)cc(c1O)Cc1cc(C(C)(C)C)cc(c1O)Cc1cc(C(C)(C)C)cc(c1O)C2 do in these assays?
ALDH1A1 inh: -3%[13.5 µM]; HPGD block: -5%

Results for Cn1c(COc2ccccc2)nnc1SCCSc1nnc(COc2ccccc2)n1C ?
ALDH1A1 inh: 9%; HPGD block: -13%; PNC inhibitor: -19

How did O=C(O)C(CC1CCCCC1)N1CCS(=O)(=O)CC1 (configuration not stated) do in these assays?
ALDH1A1 inh: 5%

What do the screens show for `Cc1cc(C)nc(N/N=C/C(Cl)=C/c2ccccc2)n1`?
ALDH1A1 inh: 11%; HPGD block: -20%; PNC inhibitor: 4

Results for CC(=O)Oc1cccc(N2C(=O)c3ccc(C(=O)Nc4cccnc4)cc3C2=O)c1 ?
ALDH1A1 inh: 18µM*

How did CCCCC1C2=C(CC(C)(C)CC2=O)OC2=C1C(=O)CC(C)(C)C2 do in these assays?
ALDH1A1 inh: 6%; PNC inhibitor: 14

Results for Cc1ccccc1NC(=S)NCc1ccc(Cl)cc1 ?
ALDH1A1 inh: inconclusive; HPGD block: 16µM*; PNC inhibitor: 42

Results for CC1CN(S(=O)(=O)c2cccc(C(=O)OCC(=O)c3cccs3)c2)CC(C)O1 (configuration not stated) ?
ALDH1A1 inh: inconclusive; HPGD block: -13%; PNC inhibitor: 27

Results for CC(C)[C@@H](CC(=O)N[C@@H]1CCNC[C@H]1C(=O)N[C@H](CC(=O)N[C@@H](CCC(=O)O)CC(=O)O)Cc1ccccc1)NC(=O)C[C@H](CO)NC(=O)[C@@H]1CCCC[C@H]1N ?
ALDH1A1 inh: -1%; HPGD block: -4%

How did O=C(O)[C@@H]1C[C@@H](C(=O)O)N1 do in these assays?
ALDH1A1 inh: 12%; HPGD block: -11%

How did COC(=O)C(C(=O)Nc1ccccc1C)C1CCCC1 (configuration not stated) do in these assays?
ALDH1A1 inh: -6%; HPGD block: -1%; PNC inhibitor: -83*

What do the screens show for `CCc1cccc(NC(=O)c2cc(OC)c(OC)c(OC)c2)c1`?
ALDH1A1 inh: 7%

How did Cc1csc(NC(=O)c2cccc(S(=O)(=O)N3CCN(C)CC3)c2)n1 do in these assays?
ALDH1A1 inh: -5%

Results for CCn1nc([N+](=O)[O-])c(C(C#N)c2nc3cc(C(F)(F)F)ccc3s2)c(Cl)c1=O (configuration not stated) ?
ALDH1A1 inh: 0.4µM*; HPGD block: inconclusive; PNC inhibitor: -7

Results for Cc1cc(C)c(S(=O)(=O)NCC23C=CC(O2)C2C(=O)N(c4ccccc4)C(=O)C23)c(C)c1 (configuration not stated) ?
ALDH1A1 inh: 2.5µM*; HPGD block: 35µM*; PNC inhibitor: 87

How did O=C(c1ccco1)N1CCN(C(=O)N2c3ccccc3Sc3ccccc32)CC1 do in these assays?
ALDH1A1 inh: inconclusive; HPGD block: -11%; PNC inhibitor: -89*

How did COCCNC(=O)CN(C(=O)Cn1nnc2ccccc21)c1cccc(C)c1C do in these assays?
ALDH1A1 inh: -2%

What do the screens show for `CCOc1cc(N2CCOCC2)c(OCC)cc1NC(=S)NCCCOC`?
ALDH1A1 inh: -15%

Results for Cc1ccc(/C=C2\SC(N3CCCC3)=NC2=O)cc1 ?
ALDH1A1 inh: 12%

High-throughput results from PubChem BioAssay.
